In ChEMBL document CHEMBL3988442, “University of Dundee, Small-Polar-MMV Screening Library” (2021):
About 13,000 (27%) of roughly 48,000 compounds showed an effect of 50% or more. This is one part of the list.

What follows are compounds tested on Wolbachia pipientis (assay: Anti-Wolbachia Cell-Based Screen). Conditions: 5 µM.
Type: functional
Design: scale not given: in the data most compounds retested in dose-response had high values

Structure (SMILES)	Percent Effect
CC(C)(C)Cc1noc2ncc(C(=O)N3CCC3)cc12	-0.07347%
COc1ccc(C(=O)NC2CC2)c(OC)c1	17.15%
CC(C)N1CCOC(CC(=O)N2CCCN(Cc3ccncc3)CC2)C1 (stereo unspecified)	108.1%
COCCNc1ccc(CC2CCCN(Cc3c[nH]cn3)C2)nn1 (stereo unspecified)	98.89%
O=C(NC1(C(=O)NC2CCCC2)CCCC1)c1ccc2[nH]ncc2c1	2.222%
Cn1ccnc1CN1CCCC1c1noc(C2CC2)n1 (stereo unspecified)	3.243%
Cc1c(C)n(-c2ccccn2)c2nc3c(c(N)c12)CCCC3	16.56%
CC(=O)NC1CCCN(C(=O)NCc2ccc(-c3ccn[nH]3)cc2)C1 (stereo unspecified)	11.01%
CNC(=O)[C@@]12CCO[C@@H]1CCN(S(=O)(=O)c1ccccc1F)C2	-14.92%
CCOc1ncccc1NC(=O)c1sccc1C	-6.226%
COc1ccc(C2CCCN2c2cnc3ccccc3n2)c(OC)c1 (stereo unspecified)	8.411%
Cc1cc(N2CCN(Cc3ccsc3)C(CCO)C2)nc(N)n1 (stereo unspecified)	18.89%
COCCN1C(=O)[C@]2(CC[C@@H]3CN(C(=O)NC(C)C)C[C@@H]32)N=C1C	32.84%
Cc1cc(C)n(CCC2CC(=O)Nc3cc(O)c(C)cc32)n1 (stereo unspecified)	-2.617%
COCC(=O)N[C@H](C)c1onc(-c2ccc(Cl)cc2)c1C(=O)O	-3.63%
CCN1CC(C(=O)NC(C)(C)C)CC1=O (stereo unspecified)	-9.629%
Cc1noc(C)c1CN(C)C(=O)c1cnc(C2CC2)nc1O	-11.89%
O=C(CCCOc1ccc(F)cc1F)N1CCCC1Cn1cccn1 (stereo unspecified)	4.503%
CN(CCc1cnn(C)c1)C(=O)Cn1c(=O)[nH]c2ccccc21	117.9%
CN(Cc1cccnc1)C1CC2(CCN(C(=O)c3ccnnc3)CC2)C1	9.482%
COC(=O)C(C)(C)NC(=O)C1CC(=O)N(CC2CC2)C1 (stereo unspecified)	110.1%
Cc1ccc(CNC(=O)CCSCc2csc(C)n2)cn1	-0.6284%

Structure (SMILES)	Percent Effect
Cc1cnn(CC2CCCN2C(=O)CCc2ccsc2)c1 (stereo unspecified)	-5.285%
CCc1cc(CNC(=O)C2CCC(=O)N(Cc3ccccc3F)C2)on1 (stereo unspecified)	-10.8%
O=C1CC(N(C(=O)Cc2csc(-c3ccccc3)n2)C2CC2)C(=O)N1 (stereo unspecified)	1.029%
COCCCN1C(=O)CC[C@H]2CN(c3cnc4ccccc4n3)CC[C@H]21	2.221%
CC(O)c1cccc(N2CCC3(CC2)Nc2ccccc2NC3=O)n1 (stereo unspecified)	0.04909%
Cc1ccc(C)c(OC2CCN(C(=O)c3ccc(O)nc3)CC2)c1	-12.69%
COCc1cccc(NC(C(N)=O)c2ccc(Br)cc2)c1 (stereo unspecified)	31.5%
CN(C)c1cc(CNC(=O)c2ccc(O)nc2)ccn1	121.2%
c1cnc(NCC2Cn3nnc(-c4ccoc4)c3CO2)nc1 (stereo unspecified)	9.551%
Fc1cccc(-n2ccc(CN3CCCC3Cn3cccn3)n2)c1 (stereo unspecified)	141.1%
O=C(C1CCCC1)N1CCCC([C@@H]2C[C@H](C(F)F)n3ncnc3N2)C1 (stereo partly specified)	108.9%
Cc1ccc(F)c(OC2(C(=O)O)CCN(C(=O)c3ccco3)CC2)c1	-23.64%
CCOC(=O)[C@@H]1[C@@H](O)C(=O)N(C)C12CCN(C(=O)OC)CC2	81.26%
Cc1cnn(CC2CCCN2C(=O)Cc2c(C)noc2C)c1 (stereo unspecified)	123.7%
CCN(CC)S(=O)(=O)N1CCCC(c2nccn2Cc2ccncc2)C1 (stereo unspecified)	6.265%
Cc1cc(C)c2c(c1)C(NC(=O)CSCC(N)=O)CCO2 (stereo unspecified)	-11.46%
CNC(=O)[C@@H](c1ccccc1)N1CCC[C@H]1C(=O)NCc1cccnc1.Cl.Cl	-3.423%
CC(=O)c1cccc(OCCCC(=O)N(C)CCc2ccncc2)c1	5.185%
O=C(c1scc2c1OCCO2)N1CCOC(Cc2ccc(F)cc2)C1 (stereo unspecified)	-34.62%
CCc1cnc(CNC(=O)N2CCCC(c3ncc[nH]3)C2)s1 (stereo unspecified)	-16.47%
Cc1ccc2oc(CN3CCn4nc(CCC(=O)O)cc4C3)c(C)c2c1	5.001%
CCN1CC[C@@]2(C(=O)N(C)C)CCN(C(=O)NC(C)C)CC[C@@H]12	-5.445%

Structure (SMILES)	Percent Effect
CCS(=O)(=O)N1Cc2c(Cn3ccnc3)nn(C(C)C)c2C1	9.692%
COc1c(C)cnc(CN2CCC(N(C)S(C)(=O)=O)CC2)c1C	116.9%
CC(=O)N1[C@@H](C(=O)NCC2CC2)C[C@@H]2CN(Cc3nccs3)C[C@@H]21.O=C(O)C(F)(F)F	88.62%
CC1c2cc(F)ccc2CCN1CCCS(=O)(=O)C(C)C (stereo unspecified)	-15.92%
Cc1cnccc1CN(C)C1CCN(c2ncnc3[nH]cnc23)CC1	-3.937%
Cc1ccc(CN(C)C(=O)NCC(C)(C)NS(C)(=O)=O)s1	4.932%
O=C(Nc1ccc(F)cc1-c1nc(C2CC2)no1)N1CC[C@@H](O)C1	96.09%
CCC(C)NC(=O)c1ccccc1-n1cnnn1 (stereo unspecified)	-7.012%
Cn1c2ncccc2c(=O)n1CC(=O)NCCC1=CCCCC1	106.1%
CC(=O)N1CCC(NC(=O)N2CCCC2c2ccsc2)CC1 (stereo unspecified)	-39.95%
CCC(Cn1ccc2[nH]c(=O)c(C#N)cc2c1=O)OC (stereo unspecified)	-23.91%
O=C(Nc1cccc(-c2cscn2)c1)N1CCC2(CC1)CC(O)CO2 (stereo unspecified)	-8.053%
OC1CN(Cc2cccc(N3CCOCC3)c2)Cc2ccccc21 (stereo unspecified)	-36.91%
CC(C)(C)CC(NC(=O)c1nc(=O)[nH][nH]1)c1ccc(F)cc1 (stereo unspecified)	-5.789%
COc1ccc(OC2CCN(C(=O)[C@@H](N)Cc3c[nH]cn3)CC2)cc1	108.9%
COCCOC1CCN(C(=O)NCc2coc3ccccc23)CC1	-1.148%
CN(C(=O)OC(C)(C)C)C1CCN(C(=O)c2ccc(Cl)o2)C1 (stereo unspecified)	-6.554%
CC(C)CC(=O)N1CCC2(CC1)[C@@H]1CN(C(=O)N(C)C)C[C@@H]1C(=O)N2C	-15.87%
Cc1ccc(C(=O)NCCC2CN(c3cnn(C)c(=O)c3)CCO2)s1 (stereo unspecified)	76.89%
Cl.O=C(C1CC1)N1CCC2(CC1)CNc1ccc(F)cc12	-2.948%
O=C(NCC(O)c1ccc(F)cc1F)c1ccccc1F (stereo unspecified)	15.04%
O=C(NC1CCc2nccn2C1)c1ccc(NC2CC2)nc1 (stereo unspecified)	9.006%

Structure (SMILES)	Percent Effect
Cc1ccc2c(c1)c(CNC(C)Cn1nc(C)cc1C)nn2C (stereo unspecified)	8.057%
COc1cccc(CNc2c(C)nn(C(C)C)c2C)c1.Cl	-5.673%
O=C1CCSCC(C(=O)N2CCCC2)N1 (stereo unspecified)	-10.11%
COCCCN1CCc2cncnc2C1	-3.846%
CC(NC(=O)CNC(=O)OC(C)(C)C)c1ccc(Cl)s1 (stereo unspecified)	-4.782%
COCCN1CCn2cc(CN(C)Cc3ccco3)nc2C1	6.66%
O=C(NCCCSC1CCCCC1)C1NCCc2[nH]cnc21 (stereo unspecified)	-0.8236%
CC(C)CCOCCNC(=O)Nc1cc(C(F)(F)F)c[nH]c1=O	-4.49%
CN(CC(=O)Nc1ccc(Br)cn1)C(=O)Cc1ccc(O)cc1	-6.927%
Cc1ccccc1C(=O)NC1CCN(c2cnn(C)c2)C1=O (stereo unspecified)	-0.04337%
Cc1cc(C)nc(N2CCOC(C)(C(=O)N(C)C)C2)n1 (stereo unspecified)	205.4%
Cc1ccc(CN2Cc3cnn(C)c3C(COCC3CC3)C2)o1 (stereo unspecified)	20.07%
Cc1ccccc1N1CCN(C(=O)Cc2ccc3c(c2)OCO3)CC1=O	-22.32%
Cc1ncoc1C(=O)N1CC[C@@H](O)[C@@H](O)[C@H](N2CCC(F)(F)CC2)C1	142%
CC(C)NC(=O)C1CCN(Cn2ccc(-c3ccc(F)cc3)n2)CC1	3.574%
CN1Cc2c(C(=O)NCC3CCCO3)ncn2-c2ccccc2S1(=O)=O (stereo unspecified)	113.6%
CN1C[C@H](O)C[C@H]1c1nc(-c2ccc3c(c2)OCO3)no1	-5.095%
O=C(NCC(O)(c1cccs1)C1CC1)NC1CCCCC1 (stereo unspecified)	9.559%
Cn1cc(N2C(=O)CC[C@@H]3[C@H]2CCN3CC2CCOCC2)cn1.O=C(O)C(F)(F)F	100.5%
NS(=O)(=O)c1ccc(F)c(C(=O)NCCSC2CCCCC2)c1	-0.4963%
Cc1cc(C[C@@H]2CCC[C@H]2NCc2c[nH]nc2-c2ccccc2)on1.O=C(O)CC(O)(CC(=O)O)C(=O)O	114%
Cc1nc(C)n(C2CCCN(C(=O)COc3ccccc3)C2)n1 (stereo unspecified)	133.2%

Structure (SMILES)	Percent Effect
O=C(NCC1(O)CCSCC1)c1nccc2ccccc12	-4.929%
CN(Cc1ccco1)[C@@H]1CN(Cc2ccc(F)cc2)C[C@@H]2CCCO[C@@H]21.O=C(O)C(F)(F)F.O=C(O)C(F)(F)F	20.99%
CCc1nc(C)c(CN2CCOC(Cc3ccccc3Cl)C2)[nH]1 (stereo unspecified)	16.37%
CCc1cc(N2CCC(NCCc3nc(C)c(C)s3)CC2)nc(C)n1	99.23%
CC1CN(C)c2ccccc2CN1C(=O)NCc1ccon1 (stereo unspecified)	0.2534%
CCc1cc(NC(=O)C2CCCN(C(=O)c3ccncc3)C2)[nH]n1 (stereo unspecified)	100.1%
O=C(CN1CCN(c2nccs2)CC1)Nc1cccnc1	105.2%
COc1c(CNCc2ccc(CN(C)C)cc2)c(C)nn1C	4.116%
Cc1ccc(CN2C[C@@H]3COC[C@H](NS(C)(=O)=O)[C@@H]3C2)o1.O=C(O)C(F)(F)F	6.614%
O=C(O)C(F)(F)F.c1ccc(CN2CCCn3nnc(Cn4cccc4)c3C2)nc1	-7.39%
CCCn1c(NC(=O)CNC(=O)OCC)nc2ccccc21	-6.336%
CCc1ccc(C(=O)N2CCCC(n3cncn3)C2)o1 (stereo unspecified)	-14.61%
O=C(COc1coc(CN2CCCCC2)cc1=O)Nc1ccccc1Cl	12.81%
CN(C)Cc1ccnc(C2CN(CCc3ccccc3)CCO2)n1 (stereo unspecified)	102.6%
Cc1c(C(C)NC(=O)Nc2ccccc2F)cnn1C (stereo unspecified)	3.461%
CC(C(=O)N1CCC(Nc2cccnn2)CC1)n1cccn1 (stereo unspecified)	60.47%
Cc1cccc(-c2noc([C@@H]3C[C@@H](O)CN3Cc3ccc(CO)o3)n2)c1	5.801%
NC(=O)COc1ccc(CN2CCC(O)(CN3CCCCC3)C2)cc1Cl (stereo unspecified)	-2.336%
